This is an account of results in PubChem BioAssay (NCI).

Compounds without any hit were thinned out: in the full panel of roughly 83,000, 20% have a hit.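 Testing used 96-well plates and a 48-hour single-concentration exposure. Example: -40 means 40% of the starting cells died.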 A number with no mark means an inactive call. Activity calls are given as the source filed them. Rule for the calls: active = growth percent below 10; inactive = the rest.

Some test systems named below: NCI-H23 lung; NCI-H226 lung; NCI-H322M lung; HOP-62 NSCLC; NCI-H460 lung; NCI-H522 lung; A549/ATCC NSCLC; 786-0 renal; COLO 205 colon; DU-145 prostate; K-562 leukemia; MALME-3M melanoma; MDA-MB-231 breast; RXF 393 renal; SF-268 CNS; SF-295 CNS; SF-539 CNS; UACC-257 melanoma; M14 melanoma; HCT-15 colon.
Experiment in all cases: NCI-60 one-dose screen, 48 h (100 = growth as untreated, 0 = no growth, -100 = all killed)
Conditions in all cases: 10 µM unless noted

Take `O=C(Nc1ccc(Cl)cc1)c1cc2c(cc1O)[nH]c1ccccc12`: the growth in the assay with NCI-H23 lung is -22.5% (active); in the assay on NCI-H226 lung, 35.9%; with NCI-H322M lung it was 26.9%; with HOP-62 NSCLC, -2.15% (active); with NCI-H460 lung, 12.5%; with NCI-H522 lung it was -14.4% (active). Further, the growth with A549/ATCC NSCLC was 30%; in the assay on 786-0 renal, 6.54% (active); in the assay with COLO 205 colon, 87.3%; with DU-145 prostate it was 28.4%; with K-562 leukemia it was 10.9%; with MALME-3M melanoma, 23.1%. Besides, the growth is 36.1% with MDA-MB-231 breast; 1.97% (active) in the assay with RXF 393 renal; 34.4% with SF-268 CNS; -43% (active) in the assay with SF-295 CNS; 12.4% in the assay on SF-539 CNS; -21.1% (active) with UACC-257 melanoma. Besides, the figures for the growth in the assay on M14 melanoma and in the assay on HCT-15 colon were 31% and 32%, respectively.

For `COc1ccc(C2=NN(C(=O)c3cc(OC)c(OC)c(OC)c3)C(c3ccc(C#N)cc3)C2)cc1OC` (stereo not given), the growth in the assay on NCI-H23 lung is 43.2%; in the assay with NCI-H226 lung, 52.4%; in the assay on NCI-H322M lung, 36.9%; with HOP-62 NSCLC, 36.1%; in the assay with NCI-H460 lung it was 9.81% (active); in the assay with NCI-H522 lung, -16% (active). Further, the growth in the assay on A549/ATCC NSCLC is 22%; with 786-0 renal, 25.1%; with COLO 205 colon it was -9.28% (active); in the assay on DU-145 prostate, 5.75% (active); with K-562 leukemia, 20.6%; in the assay on MALME-3M melanoma it was 39.5%. The growth is 18.2% with MDA-MB-231 breast; -17.2% (active) with RXF 393 renal; 49.3% with SF-268 CNS; -3.96% (active) in the assay on SF-295 CNS; -13.3% (active) with SF-539 CNS; 69.2% in the assay on UACC-257 melanoma. Moreover, the growth in the assay with M14 melanoma is -6.86% (active); with HCT-15 colon it was 26.7%.

With `CCCCCCCCCCSc1ncnc2nc[nH]c12`, the growth in the assay with NCI-H23 lung is 36.8%; in the assay with NCI-H226 lung, 67.4%; in the assay on NCI-H322M lung, 88.5%; in the assay on HOP-62 NSCLC, 86.3%; in the assay on NCI-H460 lung, 65.8%; in the assay with NCI-H522 lung, 57.1%. Further, the growth is 58.5% in the assay on A549/ATCC NSCLC; 71.3% in the assay on 786-0 renal; 113% with COLO 205 colon; 75% in the assay with DU-145 prostate; 48.5% with K-562 leukemia; 102% in the assay on MALME-3M melanoma. The growth with MDA-MB-231 breast is 75.3%; in the assay with RXF 393 renal, 89.5%; in the assay with SF-268 CNS, 83.7%; in the assay with SF-295 CNS, 68.7%; with SF-539 CNS, 86.8%; with UACC-257 melanoma, 48.5%. The growth in the assay with M14 melanoma was 94%; with HCT-15 colon, 82.4%.

In the case of `C[C@]12CC[C@@H]3c4ccc(O)c([N+](=O)[O-])c4CC[C@H]3[C@@H]1CC[C@@H]2NS(=O)(=O)c1cccc(Br)c1`, the growth in the assay with NCI-H23 lung was 28%; with NCI-H226 lung, 62.4%; in the assay on NCI-H322M lung, 53.8%; in the assay on HOP-62 NSCLC, 78.3%; in the assay with NCI-H460 lung, 20%; in the assay with NCI-H522 lung, -50.4% (active). Moreover, the growth was 19% with A549/ATCC NSCLC; 42.8% in the assay on 786-0 renal; 101% with COLO 205 colon; 52.7% in the assay on DU-145 prostate; 8.39% (active) in the assay with K-562 leukemia; 31.1% with MALME-3M melanoma. Besides, the growth was 26.7% in the assay with MDA-MB-231 breast; 10.4% with RXF 393 renal; 36.2% with SF-268 CNS; 53.2% with SF-295 CNS; 67.5% in the assay on SF-539 CNS; 49.1% in the assay on UACC-257 melanoma. The growth is 43.4% in the assay with M14 melanoma and 26.7% in the assay with HCT-15 colon.

Take `O=c1c(O)cccn1CCCNCCCN(CCCn1cccc(O)c1=O)CCCn1cccc(O)c1=O`: the growth was 97.7% in the assay with NCI-H23 lung; 95% in the assay with NCI-H226 lung; 94.5% in the assay on NCI-H322M lung; 106% in the assay on HOP-62 NSCLC; 99% in the assay on NCI-H460 lung; 117% with NCI-H522 lung. For the same compound, the growth in the assay on A549/ATCC NSCLC is 105%; in the assay with 786-0 renal it was 107%; in the assay on COLO 205 colon it was 125%; with DU-145 prostate, 112%; with K-562 leukemia, 117%; in the assay with MALME-3M melanoma it was 108%. Besides, the growth in the assay with MDA-MB-231 breast was 96%; in the assay with RXF 393 renal, 121%; in the assay with SF-268 CNS, 94%; in the assay with SF-295 CNS it was 102%; with SF-539 CNS, 108%; in the assay on UACC-257 melanoma it was 121%. For the same compound, the figures for the growth in the assay with M14 melanoma and in the assay on HCT-15 colon were 103% and 99.2%, respectively.

Take `O=C1NCN(CCO)CN1`: the growth in the assay with NCI-H23 lung was 98.6%; in the assay on NCI-H226 lung, 105%; in the assay with NCI-H322M lung it was 94.2%; in the assay on HOP-62 NSCLC it was 85.1%; with NCI-H460 lung, 105%; with NCI-H522 lung, 103%. In addition, the growth in the assay on A549/ATCC NSCLC was 101%; with 786-0 renal, 90.4%; in the assay on COLO 205 colon, 120%; in the assay with DU-145 prostate it was 117%; in the assay with K-562 leukemia it was 111%; in the assay on MALME-3M melanoma, 92.6%. The growth is 125% with MDA-MB-231 breast; 107% in the assay with RXF 393 renal; 108% in the assay on SF-268 CNS; 113% in the assay on SF-295 CNS; 93.3% in the assay with SF-539 CNS; 96.7% with UACC-257 melanoma. The growth with M14 melanoma was 96.7%; in the assay with HCT-15 colon it was 109%.

Regarding `CCC1=C(c2ccc(OC)cc2)C(C)(C)Oc2c1ccc(O)c2CN1CCCC1`, the growth was 13.1% with NCI-H23 lung; 29% in the assay on NCI-H226 lung; 47.7% in the assay on NCI-H322M lung; 18.7% with HOP-62 NSCLC; -38.1% (active) in the assay on NCI-H460 lung; 30.4% in the assay with NCI-H522 lung. In addition, the growth in the assay on A549/ATCC NSCLC was 67.1%; in the assay with 786-0 renal it was 34.2%; in the assay on COLO 205 colon, 77.1%; in the assay on DU-145 prostate it was 64.8%; in the assay with K-562 leukemia, -24.9% (active); in the assay with MALME-3M melanoma, -9.28% (active). Moreover, the growth was 24.2% in the assay on MDA-MB-231 breast; 14.9% with RXF 393 renal; 54.3% in the assay with SF-268 CNS; -44% (active) in the assay on SF-295 CNS; 69.3% with SF-539 CNS; -16.1% (active) in the assay on UACC-257 melanoma. For the same compound, the growth in the assay on M14 melanoma was -75.8% (active); with HCT-15 colon it was 8.13% (active).

In the case of `Cc1nc2c(O)cccc2cc1CO`, the growth in the assay on NCI-H23 lung is 94.9%; with NCI-H226 lung it was 114%; with NCI-H322M lung, 165%; with HOP-62 NSCLC it was 106%; in the assay on NCI-H460 lung, 103%; with NCI-H522 lung, 107%. Further, the growth in the assay with A549/ATCC NSCLC was 109%; with 786-0 renal, 96.3%; in the assay with COLO 205 colon, 142%; in the assay with DU-145 prostate it was 113%; in the assay with K-562 leukemia, 82.8%; in the assay on MALME-3M melanoma, 178%. Further, the growth in the assay on MDA-MB-231 breast was 110%; in the assay with RXF 393 renal, 136%; with SF-268 CNS it was 99.8%; in the assay with SF-295 CNS, 106%; in the assay on SF-539 CNS it was 93.5%; with UACC-257 melanoma, 116%. Also, the growth is 110% in the assay on M14 melanoma and 109% with HCT-15 colon.
